Sampled rows, rich in hits. Any-hit rate of the full collection: about 9.4%.
Pf growth 48h = Primary qHTS for delayed death inhibitors of the malarial parasite plastid, 48 hour incubation | Potency, µM (top dose mostly 28.7 µM), inactives show at the highest dose activity change, negative = inhibition, actives largely listed as inhibitors | 310,000 compounds, 5.9% hits | P. falciparum luciferase growth in erythrocytes, 48 h | AID 504832, 2011; further: on the % scale 0 is the no-effect control and ±100 the full control effect
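Luciferase-expressing parasites in RBCs, 2% Hct / 0.1% parasitemia final; RPMI 1640 + 0.5% Albumax; 37 C, 5% CO2, one generation; luminescence read-out, lower signal = inhibition.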
SARS PLpro yeast = qHTS of Yeast-based Assay for SARS-CoV PLP; S. cerevisiae expressing SARS-CoV PLpro, growth rescue; Potency, µM (top dose mostly 32.9 µM), for the others: at the highest dose activity, positive = growth rescue, most hits filed as activators; 330,000 compounds, 0.19% hits; calls by dose curve; further: 0% is about no effect; nearly all actives have a fitted effect of over 55% in size
Pf growth 96h = Primary qHTS for delayed death inhibitors of the malarial parasite plastid, 96 hour incubation; Potency, µM (doses to about 28.7 µM), for inactives: top-dose activity change, negative = inhibition, actives largely listed as inhibitors; 320,000 compounds, 6.9% hits; P. falciparum luciferase reporter growth, 96 h; further: on the % scale 0 is the no-effect control and ±100 the full control effect
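Cell-based qHTS: luciferase-tagged P. falciparum in erythrocytes (2% hematocrit, 0.05% parasitemia final) incubated with compounds for 96 hours, 37 C, 5% CO2; luciferase detection reagent then added and luminescence measured.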
AMA1 RON2 block = qHTS for Inhibitors of AMA1-RON; Towards Development of Antimalarial Drug Lead: Primary Screen; Potency, µM (top dose mostly 58.2 µM), without a hit: top-dose activity change, negative = inhibition, actives largely listed as inhibitors; AlphaScreen AMA1-biotinylated RON2 peptide binding; 360,000 compounds, 0.2% hits; Plasmodium falciparum AMA1 (3D7) - RON2 peptide interaction; AID 720542, 2013;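 further: 0% = vehicle wells and -100% = peptide control; nearly all actives have a fitted effect of over 45% in size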
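AMA1 (3D7) with his tag at 25 nM final met compounds first, then biotinylated RON2 peptide at 25 nM; detection used donor plus acceptor beads, 10 µg/mL apiece, read by AlphaScreen after 30 min at room temperature.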
* = called active by the depositor; ? = inconclusive; / = no result given; [ ] = remark or other dose. Unless noted, the call rests on the fitted dose curve; in most records, active means well fitted curve in the direction sought with a large enough effect; inconclusive means small, poorly fitted or top-dose-only effect, or another doubt; inactive means no such curve, though single readings can be large; an effect the other way counts as inactive or inconclusive. Potency means the concentration at half of the fitted maximal effect.

SMILES	Pf growth 48h	SARS PLpro yeast	Pf growth 96h	AMA1 RON2 block
O=C(C1=C[C@@H](c2ccc(Br)cc2)C[C@@H](OCc2ccc(CO)cc2)O1)N1CCN(Cc2ccccc2)CC1	?	-2%	12µM*	-17%
O=C(Nc1ccc(C(=O)N2CCCCC2)cc1)c1ccc(Br)cc1	?	-3%	4.1µM*	-1%
O=C(NCCCN1CCOCC1)c1cc(-c2cccc(Br)c2)nc2ccccc12	?	/	?	-2%
Cc1ccc(-c2nc(N)n(C(=O)c3cccs3)n2)cc1	19%	4%	15%	9%
Cc1ccc(-n2c(C)cc(/C=N/NC(=O)CC3(C)OCCO3)c2C)cc1	13µM*	3%	?	75%
COC(=O)CSc1nc2sc3c(c2c(=O)n1-c1ccc(OC)cc1)CCN(C)C3	6.6µM*	1%	5.2µM*	-7%
CCc1ccc(NC(=O)NCCN2CCN(c3ccc(OC)cc3)CC2)cc1	-1%[0.00184 µM]	-2%	13µM*	-15%
COc1cc2c(cc1OC)C(c1ccccc1)=NCC2	15%	-2%	?	15%
COc1cccc(-c2cc(C(=O)Nc3cnn(Cc4ccc(F)cc4)c3)no2)c1	5%	1%	2.1µM*	2%
O=C(CCC1CCCCC1)Nc1cc(Cl)ccc1N1CCOCC1	?	-5%	?	0%
CC1CCN(C(=O)CNC(=O)CNS(=O)(=O)c2ccccc2)CC1	0%	3%	?	0%
CC(C)(C)NC(=O)C(c1ccco1)N(Cc1ccc(F)cc1)C(=O)c1snc(C(N)=O)c1N (centres undefined)	?	?	/	-3%
COc1ccc(N(CC(=O)Nc2ccccc2C(=O)N2CCCC2)S(=O)(=O)c2ccccc2)cc1	?	-5%	17%	-8%
CCOC(=O)C1=C(Nc2ccccc2)CC(C)(O)C(C(=O)OCC)C1c1ccc(Cl)cc1 (centres undefined)	?	-1%	12µM*	-20%
Fc1ccc(-c2csc3ncnc(N4CCN(Cc5ccccc5)CC4)c23)cc1	?	?	9.3µM*	6%
CCCCCCCCCCCCCCCC[n+]1cccc(C(=O)N(CC)CC)c1	5.2µM*	-67%	2.6µM*	0%
CCn1cc(C(=O)NCc2ccco2)c(=O)c2cc(F)c(N3CCN(C(=O)c4ccco4)CC3)cc21	7.4µM*	4%	24%	0%
O=C(Nc1ccc(Cl)cc1)[C@@H]1[C@@H]2C(=O)N(c3cccc(F)c3)C(=O)[C@@H]2[C@H]2C=CC=NN21	-2%	1%	-12%	11%
COc1ccc2c3c([nH]c2c1)C1(NCC3)C(=O)Nc2ccccc21 (centres undefined)	?	-2%	?	-6%
CC1CCCC(C)N1C(=O)c1ccc(S(=O)(=O)N2CCCC2)cc1 (centres undefined)	?	3%	-1%	5%
COc1cccc(-c2ccc3nnc(SCC(=O)N4CCCC4)n3n2)c1	-6%	3%	?	3%
COc1cccc(NC(=O)CCCOc2cc(=O)n(C)c3ccccc23)c1	-11%	2%	30%	-9%
Cc1ccc2cc(/C=N/Nc3nc4ccccc4[nH]3)c(Cl)nc2c1	0.74µM*	-16%	?	76%
COc1ccc(NC(=S)Nc2ccc3nsnc3c2)cc1	20%	-10%	0.23µM*	57%
Cc1ccc(NC(=O)CCC(=O)c2cc(C)sc2C)nc1	?	1%	8%	-1%
SMILES	Pf growth 48h	SARS PLpro yeast	Pf growth 96h	AMA1 RON2 block
CC(C)C12CN(C(=O)c3ccccc3[N+](=O)[O-])CC(C(C)C)(CN(C(=O)c3ccccc3[N+](=O)[O-])C1)C2=O	?	2%	?	7%
CCc1cc(=O)oc2c(C)c(OCC(=O)NC3CC(C)(C)NC(C)(C)C3)ccc12	?	2%	10µM*	3%
N=C1C(c2ccccc2)=C(O)CN1CCCO	?	3%	15µM*	-3%
C/C(=N\Nc1ccc(S(=O)(=O)Nc2ccccc2)cc1[N+](=O)[O-])c1ccc(N2CCOCC2)cc1	?	0%	?	0%
CCOC(=O)c1c(-c2ccc3ccccc3c2)csc1NC(=O)CCCC(=O)O	-10%	-1%	-4%	4%
COc1ccc(C(N)CCc2ccc(C)o2)cc1 (centres undefined)	?	-1%	?	-13%
Nc1ccccc1-c1nc2ccccc2s1	68%	-2%	9.3µM*	135%
C/C(=N\Nc1nc2ccccc2c(=O)n1O)c1ccco1	162%	8%	280%	12%
O=c1[nH]c2cc3c(cc2cc1CN(CCO)S(=O)(=O)c1ccccc1Cl)OCCO3	/	22%[6.58 µM]	0.66µM*	4%
CC(C)C(c1nnnn1C1CCCCC1)N1CCOCC1 (centres undefined)	0%	-5%	34%	6%
Cc1ccc(OCCn2cc(C(=S)N3CCCC3)c3ccccc32)cc1C	?	0%	?	24%
COC1=C(Nc2ccc(OC)cc2)C(=O)c2ccccc2C1=O	2.3µM*	/	?	13µM*
CC(=O)Nc1cc2nc(C)n(Cc3ccccc3)c2nc1C	/	-2%	?	0%
CCN1CCN(S(=O)(=O)c2c(C)cc(C)cc2C)CC1	-8%	13%	0%	6%
CNCC(=O)Nc1c(C)n[nH]c1C	17%	?	-9%	25%
COc1ccc(CCNC(=O)c2nonc2N)cc1OC	-1%	-5%	4.1µM*	2%
CCOc1ccc(C(=O)Nc2cc3c(cc2N2CCCC2)n(CC)c(=O)n3CC)cc1OCC	?	-1%	12µM*	0%
COCCn1c(C)cc(C(=O)CSc2nnc(-c3cccnc3)n2-c2ccccc2F)c1C	10µM*	-4%	-27%	18%
CCCCCCC(=O)N(O)C1CC(=O)N(c2ccc(Br)cc2)C1=O (centres undefined)	13µM*	-42%	2%	5%
CCOC(=O)C1=C(CC)Nc2ccccc2N=C1NC(=O)c1cc(C)on1	46%	-2%	32%	6%
Cc1cc(C)c(S(=O)(=O)N2CCCC2=O)cc1N(C)S(C)(=O)=O	24%	-1%	28%	-25%
Oc1ccc2ccccc2c1CN1CCN(C/C=C/c2ccccc2)CC1	?	-7%	9.3µM*	-12%
CC1(C)Cc2c(c(-c3ccco3)nc3sc4c(NCCCO)ncnc4c23)CO1	?	1%	4.1µM*	-22%
N#CC1=C(SCC(=O)Nc2ccccc2)NC(=O)CC1c1ccco1 (centres undefined)	/	/	/	-1%
CCCCCn1c(N)c(C(=O)NCCN2CCOCC2)c2nc3ccccc3nc21	?	0%	?	28%
Cc1ccccc1CN1C[C@@H]2C[C@@H](c3cn[nH]c3-c3ccccc3)N3CCC[C@@]23C1=O	1.7µM*	1%	?	2%
CSc1ccccc1NC(=O)COc1ccc2c(c1)OCO2	/	-5%	/	78%

Screening results from PubChem.
